# Measured values taken from PubChem BioAssay (NCATS).
# Values joined by “and” are separate entries in the source; they are usually repeats but may differ in a detail not shown here. Identical values can stand only once. Inconclusive results are not listed. Unmarked numbers belong to inactive results. Active and inactive are the calls of the source. Calls come from the whole dose curve; as a rule, active = well fitted inhibition curve with a large enough effect; inconclusive = small, poorly fitted or top-dose-only effect; inactive = flat fitted curve, though single readings scatter.
# Test system: CRL-7250
# Assay: Cytotoxic Profiling of Annotated Libraries Using Quantitative High-Throughput Screening (AID 1296008); note: nearly all actives have a fitted effect of over 60% in size
# Conditions: Five cell lines viability, CellTiter-Glo ATP luminescence, 48-72 h; max response: active compounds read low
# Outline: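 Cells exposed to compounds for 48 or 72 hr at 37 degrees Celsius. Viability read as ATP-coupled luminescence with CellTiter-Glo after 10 min at room temperature.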
# % is set by controls: 0 for no effect and ±100 for the full control effect; potency is the fitted concentration of half-maximal effect.
Structure (SMILES),Potency,max response,outcome
Oc1cccc(-c2nc(N3CCOCC3)c3oc4ncccc4c3n2)c1,76.2 nM (active),–,–
C[C@]1(c2nc3c(C(N)=O)cccc3[nH]2)CCCN1,–,-16.5%,–
NC(=O)c1ccc(I)c([N+](=O)[O-])c1,–,1.49%,–
COc1ccc(-c2oc3cc(OC)ccc3c2C(=O)c2ccc(C#N)cc2)cc1,–,–,inactive
O=C(Nc1nc2ccccc2n1CCN1CCOCC1)c1cccc([N+](=O)[O-])c1,–,–,inactive
CCOC(=O)N[C@@H]1CC[C@@H]2[C@@H](C1)C[C@H]1C(=O)O[C@H](C)[C@H]1[C@@H]2C=Cc1ccc(-c2cccc(F)c2)cn1,–,-6.96%,–
COc1ccccc1-c1cccc(-c2c(O)c3cc(C#N)c(Cl)cc3[nH]c2=O)c1,8550 nM (active),–,–
Cc1cnc(Nc2ccc(OCCN3CCCC3)cc2)nc1Nc1cccc(S(=O)(=O)NC(C)(C)C)c1,3720 nM (active),–,–
COc1cc2nccc(Oc3ccc(NC(=O)NC4CC4)c(Cl)c3)c2cc1C(N)=O,920 nM (active),–,–
N#CC[C@H](C1CCCC1)n1cc(-c2ncnc3[nH]ccc23)cn1,–,-20.9% and 3.07%,–
C[C@]12CCC(=O)C=C1CC[C@@H]1[C@@H]2[C@@H](O)C[C@@]2(C)[C@H]1CC[C@]2(O)C(=O)CO,–,3.48%,–
CCOc1cc(C=C2C(=O)N(c3ccccc3)N=C2C)cc(Cl)c1OCC(=O)OC,–,3.6%,–
COc1ccc(-c2ccc3c(N4CCOCC4)nc(N4C[C@@H](C)O[C@@H](C)C4)nc3n2)cc1CO,296 nM (active),–,–
